Screens (PubChem BioAssay)
In the library only some 4.7% were active in any assay of this set; here they are far more common.
Efflux pump mplx: blocks antifungal efflux pumps in multiplex yeast assay | S. cerevisiae Candida pump triplex, Nile Red efflux | inhibition, % at 10 µM | 330,000 tested, 0.44% active | AID 485275;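 active = plate passing quality check with inhibition over a set limit, or well fluorescence over plate mean plus 4 SD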;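 note: Nile Red retained in pooled yeast measured as flow cytometry median fluorescence; higher means more Nile Red kept so more efflux inhibition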
PABP1 MLLE inh: inhibitors of microRNA-mediated deadenylation, human PABP1 MLLE binding; GST-MLLE / FITC-PAM2 fluorescence polarization; inhibition, % at 20 µM; 360,000 tested, 0.36% active; AID 588489; P11940; in the data active = inhibition above about 35%, passing the limit was not always enough
UBC9 SUMO inh: inhibitors of human SUMOylation (UBC9). P63279. HTRF SUMOylation assay, SAE1/SAE2 + UBC9, in vitro. inhibition, % at 35 µM. 290,000 tested, 0.36% active. AID 2006; in the data active = inhibition above about 50%, passing the limit was not always enough
PABP polyA inh: blocks human PABP binding to poly(A) RNA; P11940; fluorescence polarization; inhibition, % at 35 µM; 290,000 tested, 1% active;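 note: calls also rest on retests at 20 µM and on dose response follow-up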
ALR H2O2 inh: human ALR oxidase inhibition via reduced H2O2 | AID 485317 | purified ALR, DTT oxidation, H2O2 HRP-luminol luminescence | inhibition, % (test concentration not listed) | 290,000 tested, 3.8% active | P55789;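 active = mean replicate inhibition above about 79%, with every replicate also reaching it, limit read from the data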
Target sequence (P55789 whole entry, looked up): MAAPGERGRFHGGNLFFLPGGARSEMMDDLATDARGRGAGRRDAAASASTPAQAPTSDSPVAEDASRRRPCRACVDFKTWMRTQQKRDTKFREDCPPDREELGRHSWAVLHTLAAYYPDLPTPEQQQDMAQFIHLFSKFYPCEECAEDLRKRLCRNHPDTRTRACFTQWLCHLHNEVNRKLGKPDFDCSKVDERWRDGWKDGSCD
eIF4H inh: inhibitors of RNA binding by human eIF4H; Q15056; eIF4H fluorescence polarization binding assay; inhibition, % at 35 µM; 290,000 tested, 0.94% active;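 note: calls also rest on retests at 20 µM and on dose response follow-up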
Each line names hits and unclear results; the compound was inactive in the other large screens. Unless noted, the rule behind the calls is not given here.

CCCCCC(O)C=CC1C(O)CC(O)C1CC=CCCCC(=O)O (stereo not given)	none (no result: Efflux pump mplx, UBC9 SUMO inh, PABP polyA inh, ALR H2O2 inh, eIF4H inh)
CN1CCN(C(=O)c2ccc(-c3ccc(F)c(F)c3)c3ccoc23)CC1	none (no result: Efflux pump mplx, UBC9 SUMO inh, PABP polyA inh, ALR H2O2 inh, eIF4H inh)
CN1/C(=C\C=C2/SC(=S)N(CC(=O)O)C2=O)C(C)(C)c2ccccc21	PABP polyA inh inconclusive, ALR H2O2 inh 98, eIF4H inh inconclusive
CC1(C)CC(N2CCN(Cc3ccccc3)CC2)=CC(=[N+]2CCCCC2)C1	none
Cc1ccc(C)c(-n2c(-c3csc(C)c3C)n[nH]c2=S)c1	ALR H2O2 inh 89
COC(=O)C1=C(C)N(Cc2ccc(OC)cc2)C(=O)/C1=C\c1ccco1	none (no result: ALR H2O2 inh)
O=C(CSc1nc2scc(-c3ccco3)c2c(=O)n1-c1ccccc1)N1CCOCC1	none
Cc1cc(C(=O)N/N=C/c2c(C)[nH]c3ccccc23)n[nH]1	none (no result: ALR H2O2 inh)
CCCCN1C(=O)C(CC(=O)NCc2cccc3ccccc23)CC(C(=O)N(C)C)=C1C (stereo not given)	none (no result: Efflux pump mplx, UBC9 SUMO inh, PABP polyA inh, ALR H2O2 inh, eIF4H inh)
Cc1ccc(CN2CCSc3ccc(C(=O)NCCCN4CCN(C)CC4)cc32)cc1	ALR H2O2 inh 98.5
CCN(CC)c1ccc(CNc2nc3ccccc3n2CCN2CCOCC2)cc1	ALR H2O2 inh 98
O=C(Cc1ccccc1)NC1CCSc2ccccc21 (stereo not given)	none
COc1ccc2c(c1)[C@H]1[C@H](CO2)[C@H](c2ccccc2)[C@]2(C)C(=O)Nc3ccc(C)cc3C(=O)N12	none (no result: UBC9 SUMO inh, PABP polyA inh, eIF4H inh)
O=c1ccn(Cc2ccccc2)c2ccccc12	none (no result: ALR H2O2 inh)
O=C(c1cc(=O)[nH]c2ccccc12)N1CC=C(c2ccccc2)CC1	none (no result: UBC9 SUMO inh, PABP polyA inh, ALR H2O2 inh, eIF4H inh)
CCCCNC(=S)NNC(=O)c1cc(-c2ccncc2)nc2ccccc12	none
C/C(Cl)=C\Cn1c(Nc2ccccc2)nc2c1c(=O)n(C)c(=O)n2C	ALR H2O2 inh 87
CCOc1cc(/C=N/Nc2nn3cnnc3c3ccccc23)ccc1O	ALR H2O2 inh 82
CC1(C(=O)NS(=O)(=O)c2cccc(C#N)c2)CCN1C(=O)CC1CCCCC1 (stereo not given)	none (no result: Efflux pump mplx, UBC9 SUMO inh, PABP polyA inh, ALR H2O2 inh, eIF4H inh)
COc1ccc(NC(=O)CSc2ncccn2)cc1S(=O)(=O)N1CCCCC1	none (no result: UBC9 SUMO inh, PABP polyA inh, eIF4H inh)
Cc1ccc(NC(=O)CSc2nc(=O)n(CCN(C)C)c3c2CCCC3)cc1Cl	ALR H2O2 inh 98 (no result: UBC9 SUMO inh, PABP polyA inh, eIF4H inh)
CC1CCCC(C)N1/N=C/c1ccc(C(=O)O)cc1 (stereo not given)	none
CCCn1c(N)c(C(=O)CSc2nnc(C3CC3)n2Cc2ccccc2)c(=O)n(C)c1=O	none (no result: UBC9 SUMO inh, PABP polyA inh, eIF4H inh)
Cc1ccc(N/N=C/c2c(O)cc(C)oc2=O)cc1	ALR H2O2 inh 99
COc1ccc([N+](=O)[O-])cc1NC1CCCCC1	ALR H2O2 inh 99
CC(=O)N1c2ccccc2Sc2ccccc21	none
CCOC(=O)c1cnc(-n2nc(C)cc2C)[nH]c1=O	none
COc1cccc(C(C2C(=O)CC(C)(C)CC2=O)C2C(=O)CC(C)(C)CC2=O)c1	none (no result: ALR H2O2 inh)
CN(C)CCNC(=O)c1ccc2c(c1)N(Cc1ccc(F)cc1)CCS2	ALR H2O2 inh 99.1
CCc1nn2c(=O)cc(CSCC(=O)Nc3ccccc3F)nc2s1	ALR H2O2 inh 99.2
Cc1ccccc1OC(=O)n1c(=S)oc2cc(Cl)ccc21	ALR H2O2 inh 83
Cc1ccc(S(=O)(=O)N2C[C@H]3N(C(=O)OC(C)C)N(C(=O)OC(C)C)C[C@H](OC(=O)Nc4cccs4)[C@@]3(O)C2)cc1	none (no result: Efflux pump mplx, UBC9 SUMO inh, PABP polyA inh, ALR H2O2 inh, eIF4H inh)
Cn1c(=O)c2c(-c3ccccc3)n(-c3cc(Cl)c([N+](=O)[O-])cc3O)cc2n(C)c1=O	none (no result: Efflux pump mplx, UBC9 SUMO inh, PABP polyA inh, ALR H2O2 inh, eIF4H inh)
S=C(Nc1ccc2nccnc2c1)N1CCOCC1	UBC9 SUMO inh 89
Cc1ccc(C(=O)CCc2ccc(N)cc2)cc1	ALR H2O2 inh 99
N#CC1=C(N)C(C#N)(C#N)C(c2ccc[nH]2)C2CCCC=C12 (stereo not given)	PABP polyA inh inconclusive, eIF4H inh inconclusive
COc1cccc(/C=N/Nc2nc3ccccc3n3cnnc23)c1	PABP polyA inh 3.7, eIF4H inh 85.3
CCn1c(SCC(=O)NC(=O)NCc2ccco2)nc2sc(C)c(C)c2c1=O	PABP polyA inh 50, ALR H2O2 inh inconclusive, eIF4H inh 82
COc1ccc(-c2cc(C(F)(F)F)c(C#N)c(SCC(=O)Nc3ccc(C)cc3)n2)cc1	none
CC(=O)Oc1ccc(-c2cccc(C(=O)O)c2)cc1	none
O=C(O)CCc1ccc(-c2cccs2)n1CCc1ccccc1	ALR H2O2 inh 99
CN1C(=O)c2cccc3c(S(=O)(=O)NCCc4ccccc4)ccc1c23	UBC9 SUMO inh 56
CC1(C)CC(=O)C=C(c2ccc(-c3ccc4[nH]ccc4c3)cc2)C1=O	none (no result: Efflux pump mplx, UBC9 SUMO inh, PABP polyA inh, ALR H2O2 inh, eIF4H inh)
